Results reported in PubChem BioAssay AID1159580 (chemical genetic matrix, 2015).
Values joined by “and” are separate entries in the source; they are usually repeats but may differ in a detail not shown here. Equal values may be shown once. The whole screen tested about 5,500 compounds, of which about 2,000 (36%) were called active. About 18% were inconclusive and are not listed. Rule as the data show it: active = normalized growth mostly below about 0.91 (no sharp cut-off); inconclusive = no clear call, values can overlap the other calls; inactive = mostly above about 0.92. Some of the results follow.

Assay: chemical genetic growth profiling, strain panel (AID 1159580);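 also: tested at 20 µM; growth read once vehicle control cultures reached saturation at 30 °C; 1 = growth at the plate median or of vehicle wells; lower values mean less growth of the strain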
Settings: S. cerevisiae deletion strains, growth OD

Measured: normalized growth

CN[C@@H](C)[C@@H](O)c1ccccc1
inactive: locus YAL021C, strain ccr4, stronger effect = lower value 0.987 | locus YAL026C, strain drs2, stronger effect = lower value 0.995 | locus YAL030W, strain snc1, stronger effect = lower value 0.995 | locus YBL061C, strain skt5, stronger effect = lower value 0.992 | locus YBR009C, strain hhf1, stronger effect = lower value 1.02 | locus YBR021W, strain FUR4, stronger effect = lower value 1.01 | locus YBR023C, strain chs3, stronger effect = lower value 0.981 | locus YBR171W, strain sec66, stronger effect = lower value 0.993 | locus YBR229C, strain ROT2, stronger effect = lower value 0.949 | locus YBR231C, strain swc5, stronger effect = lower value 0.996 | locus YBR279W, strain paf1, stronger effect = lower value 1 | locus YCL011C, strain gbp2, stronger effect = lower value 0.971 | locus YCL016C, strain dcc1, stronger effect = lower value 0.987 | locus YCL029C, strain bik1, stronger effect = lower value 0.976 | locus YCL069W, strain vba3, stronger effect = lower value 0.995 | locus YCR088W, strain abp1, stronger effect = lower value 0.995 | locus YDL005C, strain med2, stronger effect = lower value 0.994 | locus YDL035C, strain GPR1, stronger effect = lower value 0.949 | locus YDL040C, strain nat1, stronger effect = lower value 1 | locus YDL074C, strain BRE1, stronger effect = lower value 1.01 | locus YDL101C, strain DUN1, stronger effect = lower value 1 | locus YDL185W, strain tfp1, stronger effect = lower value 0.961 | locus YDL192W, strain arf1, stronger effect = lower value 0.989 | locus YDR001C, strain nth1, stronger effect = lower value 0.996 | locus YDR069C, strain doa4, stronger effect = lower value 0.993 | locus YDR101C, strain arx1, stronger effect = lower value 0.998 | locus YDR137W, strain rgp1, stronger effect = lower value 0.982 | locus YDR159W, strain sac3, stronger effect = lower value 0.943 | locus YDR162C, strain NBP2, stronger effect = lower value 0.929 | locus YDR195W, strain ref2 0.977 | locus YDR297W, strain sur2, stronger effect = lower value 1 | locus YDR318W, strain mcm21, stronger effect = lower value 0.986 | locus YDR334W, strain swr1, stronger effect = lower value 1.01 | locus YDR335W, strain msn5, stronger effect = lower value 1 | locus YDR388W, stronger effect = lower value 0.992 | locus YDR392W, strain spt3, stronger effect = lower value 0.911 | locus YDR502C, strain sam2, stronger effect = lower value 1.01 | locus YEL003W, strain gim4, stronger effect = lower value 0.996 | locus YEL037C, strain rad23, stronger effect = lower value 0.985 | locus YEL061C, strain CIN8 (second series), stronger effect = lower value 0.989 | locus YEL061C, strain CIN8, stronger effect = lower value 0.989 | locus YER015W, strain faa2, stronger effect = lower value 1 | locus YER016W, strain bim1, stronger effect = lower value 0.984 | locus YER110C, stronger effect = lower value 0.987 | locus YER111C, strain swi4, stronger effect = lower value 0.996 | locus YER155C, strain BEM2 (second series), stronger effect = lower value 0.997 | locus YER155C, strain BEM2, stronger effect = lower value 0.999 | locus YER167W, strain BCK2, stronger effect = lower value 0.982 | locus YFR010W, strain ubp6, stronger effect = lower value 0.992 | locus YGL078C, strain dbp3, stronger effect = lower value 0.996 | locus YGL086W, strain mad1, stronger effect = lower value 0.996 | locus YGL167C, strain pmr1, stronger effect = lower value 1 | locus YGL173C, strain kem1, stronger effect = lower value 0.988 | locus YGL227W, strain vid30, stronger effect = lower value 0.982 | locus YGL240W, strain doc1, stronger effect = lower value 1 | locus YGL248W, strain PDE1, stronger effect = lower value 1.01 | locus YGL253W, strain hxk2, stronger effect = lower value 0.985 | locus YGR135W, strain pre9, stronger effect = lower value 0.989 | locus YGR252W, strain gcn5, stronger effect = lower value 1.01 | locus YHR013C, strain ard1, stronger effect = lower value 0.961 | locus YHR027C, strain rpn1, stronger effect = lower value 1 | locus YHR030C, strain SLT2, stronger effect = lower value 0.977 and 1.04 | locus YHR079C, strain IRE1 (second series), stronger effect = lower value 0.993 | locus YHR079C, strain IRE1, stronger effect = lower value 1.02 | locus YHR094C, strain hxt1, stronger effect = lower value 0.985 | locus YHR129C, strain ARP1, stronger effect = lower value 0.994 | locus YHR142W, strain chs7, stronger effect = lower value 0.976 | locus YHR200W, strain rpn10, stronger effect = lower value 0.984 | locus YIL066C, strain RNR3, stronger effect = lower value 0.926 | locus YIL073C, strain SPO22, stronger effect = lower value 0.973 | locus YIL125W, strain kgd1, stronger effect = lower value 0.987 | locus YIR030C, strain dcg1, stronger effect = lower value 0.996 | locus YJL092W, strain hpr5, stronger effect = lower value 0.999 | locus YJL095W, strain BCK1 (second series), stronger effect = lower value 0.994 | locus YJL095W, strain BCK1, stronger effect = lower value 1.06 and 1.01 | locus YJL115W, strain asf1, stronger effect = lower value 0.999 | locus YJL129C, strain trk1, stronger effect = lower value 1.01 | locus YJL134W, strain LCB3, stronger effect = lower value 0.98 | locus YJL154C, strain vps35, stronger effect = lower value 0.996 | locus YJL164C, strain tpk1, stronger effect = lower value 1 | locus YJL166W, strain qcr8, stronger effect = lower value 1.01 | locus YJL168C, strain set2, stronger effect = lower value 0.995 | locus YJL187C, strain SWE1 (second series), stronger effect = lower value 1.03 | locus YJR043C, strain POL32, stronger effect = lower value 0.938 | locus YJR066W, strain TOR1, stronger effect = lower value 0.982 | locus YKL009W, strain mrt4, stronger effect = lower value 0.998
